Experimental data reported in PubChem BioAssay.
Values without a mark were called inactive. Active and inactive are the calls of the source.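 Rule for the calls: active = compounds that lower survival of DLD-1 colon cancer cells in the luminescence readout, no cutoff given; inactive = the rest.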

Assay: NPC library primary testing for decreased DLD-1 cell viability via CellTiter-Glo (AID 1117346)
Settings: DLD-1 viability, CellTiter-Glo luminescence; at 20 µM (top of the series)

Structure (SMILES)	viability decrease (inhibition)
COC(=O)Nc1nc2ccc(C(=O)C3CC3)cc2[nH]1	51.6% (active)
Oc1ccc(C(O)CNCCCCCCNCC(O)c2ccc(O)c(O)c2)cc1O (centres undefined)	40.4%
CC(=O)OC[C@H]1O[C@@H](OC(C)=O)[C@H](OC(C)=O)[C@@H]1OC(C)=O	4.4%
Cc1ccccc1N=Nc1ccc(N=Nc2c(O)ccc3ccccc23)c(C)c1	15.4%
Nc1ccc(C(=O)OCC(O)CO)cc1 (centres undefined)	-3.4%
NNc1nnc(NN)c2ccccc12	6.6%
Cc1ncc(CO)c(C=O)c1O	-1.4%
CCOC(=O)c1cc(=O)c2c(OCC(COc3cccc4oc(C(=O)OCC)cc(=O)c34)OC(=O)[C@@H](N)CCCCN)cccc2o1	-11.5%
CN(C)[C@@H]1C(=O)C(C(=O)NCN2CCCC2)=C(O)[C@@]2(O)C(=O)C3=C(O)c4c(O)cccc4[C@@](C)(O)C3C[C@@H]12 (some centres undefined)	2.6%
Nc1nc(=O)n([C@@H]2O[C@H](CO)[C@@H](O)[C@@H]2F)cc1I	23.1%
OCC(O)CS (centres undefined)	-8.2%
Nc1ccc(/C=C/c2ccc(N)cc2S(=O)(=O)O)c(S(=O)(=O)O)c1	-4.05%
CC(=O)Nc1ccn(C2COC(COC(=O)c3ccccc3)O2)c(=O)n1 (centres undefined)	29.9%
COC1=C(OC)C(=O)C(CC=C(C)CCC=C(C)CCC=C(C)CCC=C(C)CCC=C(C)CCC=C(C)CCC=C(C)CCC=C(C)CCC=C(C)CCC=C(C)C)=C(C)C1=O	1.9%
NC[C@H]1O[C@H](O[C@H]2[C@@H](O)[C@@H](O[C@H]3O[C@H](CO)[C@@H](O)[C@H](N)[C@@H]3O)[C@H](N)C[C@@H]2N)[C@H](N)C[C@H]1O	-15.9%
Cc1ccc(O)c(-n2nc3ccccc3n2)c1	13.8%
Nc1c(NC/C=C\COc2cc(CN3CCCCC3)ccn2)c(=O)c1=O	-5%
CCCCNC(=O)NS(=O)(=O)c1ccc(N)cc1	8.7%
CC(=O)c1cc2ccccc2s1	26.6%
NS(=O)(=O)c1ccc(Cl)c(S(N)(=O)=O)c1	-7.1%

Structure (SMILES)	viability decrease (inhibition)
CC(C)Cc1ccc(CC(=O)O)cc1	-8%
NCC(=O)O	7.4%
CC12CCC(C[N+](C)(CCC[N+](C)(C)C)C1)C2(C)C (centres undefined)	-4%
CN(C)C(=O)CNC(=O)Cc1ccccc1	-0.5%
Cc1cccc(N(C)C(=S)Oc2ccc3c(c2)CCC3)c1	55.5% (active)
COc1cc2c(cc1OC)C(C(C(=O)N(CCc1ccc(OC)c(OC)c1OC)CCc1ccc(OC)c(OC)c1OC)c1ccccc1)=NCC2 (centres undefined)	69.8% (active)
O=C1CCC(C(=O)O)N1 (centres undefined)	-4%
O=Cc1ccc(O)c(O)c1O	36.5%
O=S(c1cc(Cl)cc(Cl)c1O)c1cc(Cl)cc(Cl)c1O	101% (active)
CC(C)(C)c1cc(C=O)cc(C(C)(C)C)c1O	-10%
CN(CC1(C)CCCO1)S(=O)(=O)c1ccc(Cl)c(S(N)(=O)=O)c1 (centres undefined)	2.2%
CCCCC(C)(O)CC=C[C@H]1[C@H](O)CC(=O)[C@H]1CCCCCCC(=O)OC (some centres undefined)	66.4% (active)
C=CCOc1cc(Cl)ccc1C(=O)NCCN(CC)CC	-3.9%
CC(=O)SCC(CC(=O)c1ccc(C)cc1)C(=O)O (centres undefined)	-15.2%
CCCCNc1ccc(C(=O)OCCN(CC)CC)cc1	88.7% (active)
C/C=C(/C(=C/C)c1ccc(OC(C)=O)cc1)c1ccc(OC(C)=O)cc1	97.2% (active)
O=C(Nc1ccc(Oc2ccc(Cl)cc2)c(Cl)c1)c1cc(I)cc(I)c1O	102% (active)
CC(=O)Nc1ccc(OC(=O)c2ccccc2OC(C)=O)cc1	-10.1%
O=C(/C=C/c1ccccc1)OCc1ccccc1	7.4%
